Measurements from PubChem BioAssay AID588342 (National Center for Advancing Translational Sciences (NCATS), 2011).
The whole screen tested about 360,000 compounds, of which about 25,000 (6.9%) were called active. A call without a number means that no potency is given here. Roughly 9% stayed inconclusive and do not appear here. The sample holds actives, similar compounds and a random draw of the others, so the mix is not that of the screen. Calls follow the shape of the dose curve; as a rule, active = well fitted inhibition curve with a large enough effect; inconclusive = small, poorly fitted or top-dose-only effect; inactive = flat fitted curve, though single readings scatter.

Biological target: Luciferin 4-monooxygenase (Photinus pyralis) (UniProt P08659)
Test: qHTS profiling assay for firefly luciferase inhibitor/activator using purifed enzyme and Km concentrations of substrates (counterscreen for miR-21 project); also: nearly all actives have a fitted effect of over 55% in size
Details: purified FLuc, luminescence inhibition; series mostly up to 57.5 µM
Method in brief: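 Purified P. pyralis luciferase, 10 nM final, with Km-level 10 uM D-luciferin and 10 uM ATP in 50 mM Tris acetate pH 7.5, 10 mM Mg acetate, 0.01% Tween-20, 0.05% BSA; 6-point qHTS titration about 60 µM downward; luminescence read.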
Potency is read from the fitted curve at half-maximal effect.

Chain of Luciferin 4-monooxygenase (Photinus pyralis) (P08659 whole entry, looked up): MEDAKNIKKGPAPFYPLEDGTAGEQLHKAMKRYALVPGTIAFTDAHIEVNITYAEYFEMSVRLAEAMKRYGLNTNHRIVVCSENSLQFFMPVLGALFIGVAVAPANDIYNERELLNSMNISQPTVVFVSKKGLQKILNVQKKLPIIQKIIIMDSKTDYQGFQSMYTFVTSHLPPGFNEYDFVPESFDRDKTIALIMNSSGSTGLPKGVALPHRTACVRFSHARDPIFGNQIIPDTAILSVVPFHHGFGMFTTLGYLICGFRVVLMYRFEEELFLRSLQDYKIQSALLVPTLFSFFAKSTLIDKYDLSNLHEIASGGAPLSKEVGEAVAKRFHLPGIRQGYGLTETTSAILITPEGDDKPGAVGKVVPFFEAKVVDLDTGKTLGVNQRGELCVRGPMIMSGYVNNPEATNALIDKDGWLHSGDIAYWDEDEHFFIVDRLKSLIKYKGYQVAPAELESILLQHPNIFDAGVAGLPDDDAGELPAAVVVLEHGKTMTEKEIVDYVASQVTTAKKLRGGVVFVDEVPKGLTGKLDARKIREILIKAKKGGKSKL

Row | Structure (SMILES) | Potency
1 | COc1ccc(NC(C(=O)Nc2cccc(C(C)=O)c2)c2ccccc2)cc1 (stereo unspecified) | inactive
2 | O=C(/C=C/c1ccccc1)c1ccccc1O | 3.38 µM (active)
3 | Cc1cc(/C=N/NC(=O)c2cccnc2)c(C)n1CC(C)C | 7.57 µM (active)
4 | O=C(Nc1cccc(F)c1)NC1CCCCCCC1 | 15.1 µM (active)
5 | Cc1cc(C)cc(NC(=O)CN2C(=O)c3ccccc3C2=O)c1 | inactive
6 | O=C(NC(=S)Nc1ccc(S(=O)(=O)N2CCOCC2)cc1)c1ccccc1[N+](=O)[O-] | inactive
7 | CCCCCCOC(=O)NCC(O)c1ccccc1 (stereo unspecified) | 12 µM (active)
8 | O=C(CN1CCN(C(=O)C2CCCO2)CC1)Nc1c(Cl)cccc1Cl (stereo unspecified) | inactive
9 | CSc1ccccc1C(=O)OCC(=O)N1CCN(C(C)=O)CC1 | inactive
10 | O=c1[nH]nc(CSCc2ccccc2Cl)[nH]1 | inactive
11 | COc1cc2ccccc2cc1C(=O)Nc1ccccc1C | 8.49 µM (active)
12 | O=C(CSc1ncc(CO)n1Cc1ccc(F)cc1)NCc1ccco1 | inactive
13 | O=C(CSc1oc(-c2ccccc2)nc1S(=O)(=O)c1ccc(Br)cc1)NC1CCCCC1 | inactive
14 | Cc1nnsc1C(=O)N/N=C/c1ccccc1Cl | inactive
15 | CCCCc1ccc(NC(=S)N2CCCC(CO)C2)cc1 (stereo unspecified) | 2.69 µM (active)
16 | Cc1cc(C)n2nc(CNS(=O)(=O)c3c(F)c(F)c(F)c(F)c3F)nc2n1 | inactive
17 | C=CCn1c(SCC(=O)Nc2ccc(NC(C)=O)cc2)nc2sc(C)c(C)c2c1=O | inactive
18 | Cc1ccc(NC(=O)c2oc3ccc(S(=O)(=O)N4CCCCC4)cc3c2C)cc1Cl | inactive
19 | Cc1cc(F)ccc1NC1(c2ccccc2)C(=O)c2ccccc2C1=O | inactive
20 | Cc1ccc(F)cc1S(=O)(=O)N1CCC(c2nc3ccccc3s2)CC1 | inactive
21 | Cc1ccc(Cn2c(=O)n(CCCC(=O)NCc3ccccc3Cl)c(=O)c3ccccc32)cc1 | inactive
22 | O=C(NCCSc1ccccc1)c1ccco1 | 23.9 µM (active)

Row | Structure (SMILES) | Potency
23 | COc1ccc(CNC(=O)Cc2ccc(-c3ccccc3)cc2)cc1OC | inactive
24 | O=C(Nc1ccccc1C(=O)O)c1cc(S(=O)(=O)N2CCCCC2)cs1 | 23.9 µM (active)
25 | Cc1cccc(C2c3[nH]c4ccccc4c3CCN2C(=O)c2cc(-c3cccn3C)n[nH]2)n1 (stereo unspecified) | inactive
26 | Cc1cc(C)c2nc3nc(C)cc(C)c3c(N)c2c1 | 15.1 µM (active)
27 | COC(=O)/C(=C1\Oc2ccc(C(C)(C)C)cc2S1)C(F)(F)F | 3.79 µM (active)
28 | Cc1n[nH]c(=O)n1-c1ccc(C(C)C)cc1 | inactive
29 | Cc1c(-c2cccc(NC(=O)C(C)(C)C)c2)nc2ncccn12 | inactive
30 | Cc1nc(NC(=O)c2ccc3c(c2)OCCO3)ccc1Br | 1.51 µM (active)
31 | OC(c1nc2ccc(F)cc2[nH]1)C(O)c1nc2ccc(F)cc2[nH]1 (stereo unspecified) | inactive
32 | COc1ccc2cc(C(=O)C3CCCN(C(=O)c4sc(C)nc4C)C3)ccc2c1 (stereo unspecified) | inactive
33 | COc1ccc2[nH]c3ccc(OC)cc3c2c1 | 21.3 µM (active)
34 | CCOC(=O)C1CCN(C(c2ccc(F)cc2)c2sc3nc(-c4ccco4)nn3c2O)CC1 (stereo unspecified) | inactive
35 | COc1ccc(OC)c(C(O)c2nc3ccccc3n2C)c1 (stereo unspecified) | inactive
36 | COc1ccc2c(c1OC)C(=O)N(c1ccc(O)cc1)C2 | 15.1 µM (active)
37 | CCCCOC(=O)c1[nH]c(C)c(C(=O)OC)c1C | 12 µM (active)
38 | COc1cccc(NC(=O)N(Cc2cn(C)c3ccccc23)C2CCCCCC2)c1 | inactive
39 | C/C(=N\NC(=O)CSc1nc2ccccc2c(=O)n1-c1ccccc1C)c1cccs1 | inactive
40 | Cn1c(=O)n(C)c2cc(S(=O)(=O)Nc3ccc(F)cc3)ccc21 | inactive
41 | COc1ccc(-n2ncc3c(N4CCCc5ccccc54)ncnc32)cc1 | 1.35 µM (active)
42 | COc1ccccc1CC(NC(C)=O)C(=O)NC1CCN(C(=O)Nc2ccccc2Cl)CC1 (stereo unspecified) | inactive
43 | C/C(=N\NC(=O)c1cccnc1)c1ccc(-c2ccccc2)cc1 | inactive
44 | O=C(Nc1cccc(Cl)c1)Nc1ccccc1NS(=O)(=O)c1cccs1 | 16.9 µM (active)

Row | Structure (SMILES) | Potency
45 | c1csc(-c2cn3c(n2)SCC3)c1 | inactive
46 | COc1ccc(Oc2cn[nH]c2-c2ccc(OC)cc2O)cc1 | inactive
47 | CCc1c(-c2ccccc2)nc(N)c(C#N)c1-c1cccs1 | inactive
48 | Oc1c(C=Nc2cccc3nsnc23)ccc2ccccc12 | 1.69 µM (active)
49 | Cc1nccn1CC(=O)N/N=C/c1ccc(O)c(O)c1 | inactive
50 | CCc1ccc(-c2nc(SCC(=O)NC3CCCC3)n[nH]2)cc1 | 19 µM (active)
51 | O=C(Nc1ccccc1)C1CCN(C(=O)c2ccc(Br)cc2)CC1 | inactive
52 | CC(=O)c1ccc(S(=O)(=O)Nc2ccc(-c3ccc4nncn4n3)cc2)cc1 | inactive
53 | CCOc1cc(-c2nnc(SCC(=O)NC3CCCCC3)nc2-c2ccc(OC)c(OCC)c2)ccc1OC | inactive
54 | CC1=NOC(=O)/C1=C\c1ccccc1 | inactive
55 | O=C(CCCOc1ccccc1)Nc1cccc(C(=O)O)c1 | 15.1 µM (active)
56 | Cc1ccc(NS(=O)(=O)c2ccc3c(c2)CC(=O)N3)cc1Cl | inactive
57 | COc1cccc(NC(=O)N2CCN(C(=O)c3nsc4ccccc34)CC2)c1 | inactive
58 | CCOc1ccc(CNC(=O)C2CCCN(S(=O)(=O)N(CC)c3ccc(OCC)cc3)C2)cc1 (stereo unspecified) | inactive
59 | Cc1cc2ncn(CCCCOc3ccccc3)c2cc1C | inactive
60 | CN(C(=O)CSc1nc2ccccc2n1Cc1ccccc1C#N)c1ccccc1 | inactive
61 | COc1ccc2c(c1)c(=O)c(S(=O)(=O)c1ccc(F)cc1)cn2CC(=O)Nc1ccc(C)cc1C | inactive
62 | CN(CC(=O)NNC(=O)CNC(=O)c1ccccc1Cl)S(=O)(=O)c1ccc(Cl)cc1 | inactive
63 | Cc1ccc(-c2nc(S(=O)(=O)c3ccc(C)cc3)c(N3CCCCCC3)o2)cc1 | inactive
64 | O=C1CCCc2cc(S(=O)(=O)N3CCCC(C(=O)NCc4ccccc4)C3)ccc2N1 (stereo unspecified) | inactive
65 | CCCSc1nsc(N)n1 | inactive
66 | Cc1cccc(OCCCC(=O)Nc2sc3c(c2C(N)=O)CCC(C)C3)c1 (stereo unspecified) | inactive

Row | Structure (SMILES) | Potency
67 | CCOC(=O)C1(Cc2ccccc2C)CCCN(C(=O)CCc2c(C)noc2C)C1 (stereo unspecified) | inactive
68 | COCc1nc2ccccc2n1Cc1ccccc1Br | inactive
69 | CC(C)Sc1oc(-c2cccs2)nc1S(=O)(=O)c1ccc(Cl)cc1 | inactive
70 | CCOC(=O)C1(CCOC)CCN(Cc2cc3ccccc3s2)CC1 | inactive
71 | O=C(NCc1ccc(Cl)cc1)c1ccc2c(c1)nnn2C1CCCC1 | inactive
72 | Clc1ccc(CSc2nnc(/C=C/c3ccccc3)o2)c(Cl)c1 | inactive
73 | COc1ccc(CN(C)C(=O)CC(c2ccccc2)c2ccccc2)cc1 | inactive
74 | CSc1ccc(C#N)cc1NC(=O)c1cccc(Cl)c1 | inactive
75 | O=C(NCCc1ccccc1)c1ccc2c(c1)N(Cc1ccc(F)cc1)C(=O)c1ccccc1S2(=O)=O | inactive
76 | O=C(CCCN1C(=O)c2ccccc2C1=O)Oc1ccc(Cl)cc1 | inactive
77 | O=C(CCS(=O)(=O)c1ccc2c(c1)NC(=O)CO2)Nc1cccc(C(F)(F)F)c1 | inactive
78 | CC1CCc2c(sc3c2C2=NS(=O)(=O)CCN2C=N3)C1 (stereo unspecified) | inactive
79 | CC(=O)c1ccc(S(=O)(=O)N2CCN(C(=O)/C=C/c3ccc4ccccc4n3)CC2)cc1 | inactive
80 | O=C(Nc1cccnc1Cl)c1cc(-c2cccc(Cl)c2)on1 | inactive
81 | Cc1ccc(C2CC(c3cccc(C)c3)n3nc(N)nc3N2)cc1 (stereo unspecified) | inactive
82 | COc1ccc(N(CC(=O)NCCc2ccc(Cl)cc2)S(=O)(=O)c2c(C)nn(C)c2C)cc1 | inactive
83 | Cc1ccc(Cl)cc1N1CCN(C(=O)CN2C(=O)COc3ccc(S(=O)(=O)N4CCOCC4)cc32)CC1 | inactive
84 | N#Cc1ccc(CSc2nnc3ccccn23)cc1 | inactive
85 | O=S(=O)(/C=C/c1ccccc1)N1CCNCC1 | inactive
86 | CC(=O)c1ccc(N2CCN(c3nc4c(S(=O)(=O)c5ccccc5)nnn4c4ccc(Cl)cc34)CC2)cc1 | inactive
87 | CCn1cc2nc(SCc3cccc(F)c3)n(CCc3ccccc3)c(=O)c2n1 | inactive
88 | CC(C)Oc1ccc(CNC(=O)C2CCN(c3nc4ccccc4n(C)c3=O)CC2)cc1 | inactive

Row | Structure (SMILES) | Potency
89 | CCC1CN(S(=O)(=O)c2cc(-c3cc(C)no3)ccc2C)c2cc(C)ccc2O1 (stereo unspecified) | inactive
90 | CCn1nc(C(=O)Nc2ccc(N3CCOCC3)cc2)c2ccccc2c1=O | inactive
91 | O=C(CSc1nc(Nc2ccc(F)c(F)c2)c2ccccc2n1)c1ccc(Cl)cc1 | inactive
92 | COc1ccc(C(=O)NC(C)CCc2ccccc2)c(OC)c1 (stereo unspecified) | inactive
93 | NC(=O)CC[C@@H]1NC(=O)[C@@H]2CCCN2C(=O)c2cc([N+](=O)[O-])cc(F)c2NCCC[C@@H](C(N)=O)NC1=O | inactive
94 | O=C(CSc1nnc(SCc2ccc(Cl)cc2)s1)N/N=C/c1ccccc1Cl | 6.01 µM (active)
95 | O=C(c1cc(COc2ccc(F)cc2F)on1)N1CCOCC1 | 16.9 µM (active)
96 | CC(NCC(=O)Nc1ccccc1C(=O)NC1CC1)c1ccccc1Cl (stereo unspecified) | inactive
97 | CCc1cccc(NC(=O)Cn2nc(CC)n3c(cc4cc(C)ccc43)c2=O)c1 | inactive
98 | COc1ccccc1N1CCN(/N=C/c2ccc(O)cc2O)CC1 | 7.57 µM (active)
99 | COc1cc(NC(=O)c2noc3c2CSc2ccccc2-3)cc(OC)c1OC | inactive
100 | O=S(=O)(NC1CC1)c1ccc(Cl)cc1 | inactive
101 | CCn1nc(C(=O)NNC(=O)C2CSC3(C)CCC(=O)N23)c2ccccc2c1=O (stereo unspecified) | inactive
102 | CCC(=O)Nc1ccc2nn(-c3ccc(F)cc3)nc2c1 | 1.35 µM (active)
103 | Cc1nc2ccccc2n1CC(=O)N/N=C/c1cccs1 | inactive
104 | COc1cccc2cc(C(N)=O)/c(=N\NC(=O)c3ccccc3)oc12 | 1.69 µM (active)
105 | CN(Cc1ccccc1)c1ncnc2onc(-c3ccc(F)cc3)c12 | inactive
106 | CSc1ccc(C2c3c(oc4ccccc4c3=O)C(=O)N2CCCN2CCOCC2)cc1 (stereo unspecified) | inactive
